Assay outcomes: PubChem, Buhrlage Lab, Dana-Farber Cancer Institute and Novartis Institutes for BioMedical Research (Cambridge, Mass)
In the library only some 4.6% were active in any assay of this set; here they are far more common.
USP7 block: human USP7 deubiquitinase inhibition | Q93009 | purified USP7, Ub-rhodamine cleavage fluorescence | inhibition, % at 20 µM | actives 0.3% (n = 47,000) | AID 1645854
USP10 inh: blocks human USP10 ubiquitin-rhodamine cleavage; purified USP10, Ub-rhodamine fluorescence, 60 min; inhibition, % at 20 µM; actives 1.1% (n = 47,000)
UCHL1 block: inhibitors of human UCHL1 deubiquitinase; actives 0.2% (n = 47,000); P09936; inhibition, % at 20 µM; purified UCHL1, Ub-rhodamine cleavage fluorescence
Target sequence (P09936 whole entry, looked up): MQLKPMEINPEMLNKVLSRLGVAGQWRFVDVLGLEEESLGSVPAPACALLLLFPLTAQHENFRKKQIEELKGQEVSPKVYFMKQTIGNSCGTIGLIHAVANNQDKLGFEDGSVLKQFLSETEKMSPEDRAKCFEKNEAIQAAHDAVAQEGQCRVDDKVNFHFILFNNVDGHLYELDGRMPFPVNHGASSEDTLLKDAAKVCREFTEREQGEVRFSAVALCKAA
USP8 inh: inhibitors of human USP8 deubiquitinase; P40818; actives 4.2% (n = 47,000); purified USP8, Ub-rhodamine cleavage fluorescence, 30 min; inhibition, % at 20 µM; AID 1645853
* marks the source's active call; other numbers are inactive results; . = no result shown. Cut-off read from the data, not from the text of the source: active = inhibition above about 30%; inactive = the rest.

SMILES	USP7 block	USP10 inh	UCHL1 block	USP8 inh
Cc1cccc(NC(=O)c2cc(-c3ccc(C)c(C)c3O)n[nH]2)c1	16	26	6	81*
NC(=O)c1cc(NC(=O)c2ccc3ccccc3c2)cc(C(N)=O)c1	6	3	3	1
Cc1ccc(NC(=O)Cc2nnc3c(-c4nc(C5CC5)no4)cccn23)cc1	58*	48*	59*	97*
O=c1[nH]c(=O)n(CCc2ccccc2)c2c1CN(CCc1ccccc1)CN2	-12	2	3	-260
Cc1cc(N2CCN(c3ncccn3)CC2)nc2ccc(NC(=O)Cn3nc([N+](=O)[O-])c(Br)c3C)cc12	10	33*	7	30
Cc1ccc(-c2ncc(C(=O)NC(C)c3ccccn3)c(-c3ccncc3)n2)cc1 (configuration not stated)	-13	-3	-16	6
CC(C)C[C@H](NC(=O)c1ccc2nc(-n3cccc3)sc2c1)C(=O)NCc1ccco1	-2	14	-3	53*
CC(=O)[C@H]1c2c(c(O)c3c(O)cccc3c2-c2c3c(c(O)c4c(O)cccc24)C(=O)C[C@](C)(O)[C@H]3C(C)=O)C(=O)C[C@]1(C)O	14	27	23	64*
O=C1c2ccccc2NC2(C(=O)Nc3ccc(Br)cc32)N1c1ccccc1 (configuration not stated)	-7	6	6	33*
O=C(C1CCN(S(=O)(=O)c2cc(F)ccc2F)CC1)N1CCc2sccc2C1	-3	-4	0	74*
Cc1ccc(-c2csc(-n3ncc(C(=O)N4CCN(C(=O)Nc5cccc6ccccc56)C(C)C4)c3C(C)C)n2)cc1 (configuration not stated)	-32	-18	20	80*
O=C(c1ccc(N2CCc3ccccc32)s1)N1CCC(N2CCCCC2)CC1	3	-4	1	20
O=C(NCc1ccc(F)cc1)Nc1cccc2ccccc12	4	2	0	71*
CC(C)c1ccc(S(=O)(=O)N2CCC(C(=O)N3CCc4sccc4C3)CC2)cc1	7	-9	1	19
c1ccc(-c2csc3nc(CN4CCOCC4)nc(NCc4cccnc4)c23)cc1	-21	-5	1	7
O=C(NCCc1nc2ccccc2n1CCCOc1ccccc1Cl)C1CCCCC1	-5	31*	-4	74*
COc1ccc2c(c1)C[C@@H](c1cccnc1)N[C@H]2c1cccnc1	-1	-1	1	41*
O=C(Cn1c(C(F)(F)F)nc2cc3c(cc21)OCCO3)NC1CCCC1	-2	0	0	0
COC(=O)c1ccc(NC(=O)/C=C/c2ccc(F)cc2)cc1	.	44*	8	96*
COc1ccc(Cc2nnc(Nc3ccc(F)cc3)[nH]c2=O)cc1	8	25	0	52*
Cc1nnc(Nc2ccc(C(=O)Nc3c(Cl)cccc3Cl)cc2)c2ccccc12	1	-7	-5	-4
O=C(c1ccc(F)cc1)[C@@H]1[C@H](C(=O)Nc2ccc(Cl)cc2)N2c3ccccc3C=CC2[C@@]12C(=O)Nc1ccccc12 (some centres not stated)	-71	-2	-59	-189
O=C(Cn1cnc2sc3c(c2c1=O)CCC3)N1CCc2ccccc21	0	0	0	48*
CN1CCN(CCNC(=O)c2cc3cn(C4CCCC4)cc3s2)CC1	-5	-4	0	-9
CCN1CC[C@@]2(C(=O)N(C)C)CCN(C(=O)c3cccc(OC)c3)CC[C@@H]12	0	2	0	-53
SMILES	USP7 block	USP10 inh	UCHL1 block	USP8 inh
O=C(O)c1ccccc1-c1ccccc1C(=O)N1CCOCC1	4	1	1	3
CS(=O)(=O)N1CCN(c2ccccc2NC(=O)COc2ccc(Br)cc2)CC1	63*	72*	9	92*
COc1ccc(CCNc2cc3n(c(=O)n2)CCc2cc(OC)c(OC)cc2-3)cc1OC	0	-4	1	-28
Cc1ccc(Cl)cc1NC(=O)c1cnn2c3c(cnc12)CCCCC3	4	-4	0	-1
Cc1ccc(CNC(=O)CCCc2nnc3c(=O)n(-c4cccc(F)c4)ccn23)cc1	5	-3	2	36*
Cn1ncc(Cl)c1C(=O)Nc1ccc2nc(NC(=O)C3CCCCC3)sc2c1	13	19	3	58*
O=C(CCc1nnc2n(Cc3ccccc3Cl)c(=O)c3ccccc3n12)NCc1ccccc1	7	15	0	47*
